# Screening results (PubChem)
# Sampled rows, rich in hits. Any-hit rate of the full collection: about 3.9%.
# GALK inhibitor: inhibitors of human galactokinase | P51570 | Purified GALK, Kinase-Glo residual ATP luminescence | Potency, µM (highest dose often 57.5 µM), for the others: top-dose activity change, negative = inhibition, usual class: inhibitors | 270,000 compounds, 0.007% hits; also: potency is read from the fitted curve at half-maximal effect; % is scaled to controls: 0 for no effect and ±100 for the full control effect
#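 Quantitative HTS: GALK 5 nM, ATP 35 uM, galactose 100 uM, 1 h room temperature, then luciferase-based ATP detection.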
# D1 PAM: human D1 dopamine receptor positive modulation. P21728. HEK293 TREx D1 cells, calcium flux, dopamine EC20 potentiation. potentiation, % at 10 µM. 360,000 compounds, 0.036% hits. AID 504651; in the data active = potentiation above about 30%; also: 0% is about no effect
# D1 antag: human D1 dopamine receptor antagonism; HEK293 TREx D1 cells, calcium flux, dopamine EC80; active compounds read low; activity change, negative = inhibition, % at 10 µM; 360,000 compounds, 3.2% hits; AID 504652; in the data active = activity change below about -30%; also: % is scaled to controls: 0 for no effect and ±100 for the full control effect
#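 Calcium flux readout: force-coupled, inducible Hek293 Trex D1 line, cells induced overnight at 30 C with tetracycline, dye-loaded 30–90 min at RT. Antagonism scored against EC80 dopamine challenge given 180 s after compound.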
# D1 agonist: human D1 receptor agonism | P21728 | HEK293 T-REx D1 cells, calcium flux, agonist mode | activation, % at 2 µM | 360,000 compounds, 1% hits | AID 504660; in the data active = activation above about 30%; also: 0% is about no effect
#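 Inducible HEK293 T-REx D1 cells, force-coupled to calcium signalling, were plated at 4000 cells/well with tetracycline and held overnight at 30 C. After no-wash calcium dye loading, compound-evoked calcium rise over 180 s flagged agonists.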
# Eya2 inh: inhibitors of human Eya2 phosphatase activity; Potency, µM (series often up to 76.9 µM), for the others: at the highest dose activity, negative = inhibition, hits mostly inhibitors; 330,000 compounds, 0.006% hits; recombinant Eya2, OMFP fluorescence dephosphorylation (OMFP is methylfluorescein phosphate); AID 488837; O00167; also: potency is read from the fitted curve at half-maximal effect; % is scaled to controls: 0 for no effect and ±100 for the full control effect
# Target sequence (O00167 whole entry, looked up): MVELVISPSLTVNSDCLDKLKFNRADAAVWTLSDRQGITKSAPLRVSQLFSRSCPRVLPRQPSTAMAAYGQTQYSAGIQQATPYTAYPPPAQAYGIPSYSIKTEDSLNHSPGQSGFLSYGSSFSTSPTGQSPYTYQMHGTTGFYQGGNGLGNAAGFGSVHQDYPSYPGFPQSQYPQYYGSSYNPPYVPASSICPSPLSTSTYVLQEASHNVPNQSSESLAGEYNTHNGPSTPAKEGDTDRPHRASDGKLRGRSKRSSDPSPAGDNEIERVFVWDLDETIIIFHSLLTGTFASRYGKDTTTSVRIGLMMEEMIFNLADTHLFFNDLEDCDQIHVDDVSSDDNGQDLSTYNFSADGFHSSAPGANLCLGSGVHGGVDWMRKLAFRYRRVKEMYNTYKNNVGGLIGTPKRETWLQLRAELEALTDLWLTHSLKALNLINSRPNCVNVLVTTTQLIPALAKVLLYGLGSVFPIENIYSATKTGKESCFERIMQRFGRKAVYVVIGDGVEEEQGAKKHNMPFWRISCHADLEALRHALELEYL
#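 Eya2 protein (added as 0.2 uM solution) was preincubated with compound for 10 min at ambient temperature in 50 mM HEPES pH 7.5, 50 mM NaCl, 5 uM MgCl2, 0.05% BSA, 1 mM DTT. OMFP (added at 50 uM) then reacted 10 min; fluorescence read at 485/525 nm.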
# USP2a block: inhibitors of human ubiquitin-specific protease USP2a; O75604; USP2 core, Ub-CHOP2 coupled fluorogenic reporter, 485/531; Potency, µM (doses to about 38.3 µM), for inactives: at the highest dose activity change, negative = inhibition, most hits filed as inhibitors; 330,000 compounds, 0.01% hits; AID 463254;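 also: potency is read from the fitted curve at half-maximal effect; plate controls were DMSO wells for no effect and full inhibition by NEM control for full effect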
#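 Deubiquitinase activity read as fluorescence (485/531 nm) after Ub-CHOP2 cleavage activates the enterokinase reporter on its substrate; USP2 core 10nM, Ub-CHOP2 and substrate 25nM each, 30min compound preincubation then 60min RT; data normalized to NEM, curves fitted.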
# The depositor's hits bear a star; ? = inconclusive; . = no result given; ! = not active in a repeat. Unless noted, calls follow the shape of the dose curve; as a rule, active = well fitted inhibition curve with a large enough effect; inconclusive = small, poorly fitted or top-dose-only effect, or effect the other way; inactive = flat fitted curve, though single readings scatter.
SMILES,GALK inhibitor,D1 PAM,D1 antag,D1 agonist,Eya2 inh,USP2a block
CCCN1CCc2c(sc(NC(=S)NC(=O)c3ccccc3)c2C#N)C1,0.8%,2.2,14.2,45.0*,17.8%,12.0%
COc1ccc2cc([S+]([O-])Cc3ncc(C)c(OC)c3C)nc2c1,.,.,.,.,16.1%,.
CCC1CCCCN1CCCNC(=O)CCC(=O)N1CCOc2ccccc21 (stereo not drawn),.,0.4,-30.2*,5.0,-9.5%,-1.2%
c1ccc(Cc2nnc3sc(Nc4ccccc4)nn23)cc1,-6.2%,-13.1,-44.6*,6.0,11.6%,0.0%
COc1cc(/C=C2\SC(=S)N(Nc3ncc(C(F)(F)F)cc3Cl)C2=O)ccc1O,1.5%,-0.6,9.3,96.6*,33.4%,3.3%
Cc1ccc(-c2nc3ccc([N+](=O)[O-])cc3[nH]2)cc1,10.7%,-10.0,-11.6,7.2,2.9%,-0.2%
Cc1ccc(NC(=O)CS(=O)CC(=O)N(c2ccc(C)cc2)C(C)C(=O)NC2CCCCC2)cc1 (stereo not drawn),0.9%,-3.4,-6.6,0.3,-18.9%,-1.1%
COc1ccc2oc(-c3ccc(C)c(NC(=O)Cc4ccc(Cl)cc4)c3)nc2c1,.,1.2,8.0,-0.7,.,.
CCCCN(CC)CCCNC(=O)Nc1sc2nc3n(c(=O)c2c1C)CCC(C)CC3 (stereo not drawn),.,-3.0,-9.1,-0.9,.,.
O=C(C[n+]1cc(-c2ccccc2)n2c1CCC2)Nc1nc(-c2ccc(F)cc2)cs1,-0.4%,-3.8,-13.7,0.9,-7.3%,-0.2%
CCOC1(OCC)N=C(N)C2(C#N)C(c3cccc(C)c3)C12C#N (stereo not drawn),.,-2.0,-82.4*,0.1,-2.0%,3.4%
Cc1ccc(-c2noc(Cn3nc(C(=O)O)c4ccccc4c3=O)n2)cc1,8.7%,0.3,-3.2,-0.3,-1.3%,0.0%
CCCSc1nnc2n(-c3ccc(OC)cc3)c(=O)c3c4c(sc3n12)COC(C(C)C)C4 (stereo not drawn),.,-0.1,-4.0,-2.1,.,.
Cc1sccc1C1C(C#N)=C(N)SC(N)=C1C#N,-2.4%,-2.2,-15.1,14.3,19.8%,5.0%
CC(NC(=O)[C@@H](C)NC(=O)[C@@H]1Cc2ccccc2CN1C(=O)OC(C)(C)C)c1ccccc1 (stereo partly drawn),-4.8%,-1.6,-4.4,1.9,-9.8%,-2.4%
Cc1cc(C(=O)NCc2ccccc2)c2c(C)nn(-c3cccc(Cl)c3C)c2n1,.,0.6,-8.0,2.1,.,.
Cc1cccc(N2CCN(S(=O)(=O)c3ccc(-c4cnc(C5CC5)o4)cc3)CC2)c1C,.,-0.9,5.0,2.6,.,.
CCOc1ccc(-c2cc3c(=O)n(Cc4nc(-c5ccc(OC(C)C)cc5)oc4C)ccn3n2)cc1Cl,.,-0.1,-36.1*,1.6,.,.
CCOc1ccc(C(C)=O)cc1CSC(=N)N,0.4%,-5.7,-27.3,4.1,0.2%,2.7%
O=C(O)C1CCC(Cn2c(SCc3cc(=O)n4cc(Br)ccc4n3)nc3ccsc3c2=O)CC1 (stereo not drawn),-2.8%,-2.8,-0.6,-2.3,-6.9%,4.1%
CN(Cc1ccccc1)S(=O)(=O)c1ccc2[nH]c(=O)oc2c1,.,3.6,-37.8*,6.8,3.5%,-1.5%
CCOC(=O)c1c(CSc2ccc(CC)cc2)oc2ccc(O)c(CN(C)C)c12,-1.2%,-10.2,-15.1,44.8*,0.3%,0.0%
O=C1C(=O)N(C2CCNCC2)CCN1Cc1ccccc1,.,1.0,2.8,-1.2,.,.
C/C(=C1/C(=O)N(c2ccc([N+](=O)[O-])cc2)N=C1c1ccccc1)N(C)C,-0.8%,-5.0,0.2,33.7*,2.3%,-2.1%
COc1ccc(SCC(=O)Nc2ccc(N3CCN(C)CC3)c(F)c2)cc1,-1.5%,-24.5,2.6,4.0,6.6%,-0.1%
SMILES,GALK inhibitor,D1 PAM,D1 antag,D1 agonist,Eya2 inh,USP2a block
Cc1ccc2nc3sc(C(=O)Nc4ccc(N5CCOCC5)cc4)c(N)c3cc2c1,-0.2%,-8.0,-22.0,38.7*,23.4%,27.1%
Cc1ccc(-n2nc(C)c(C(=O)NCCCN3CCN(c4ccccc4F)CC3)c2-n2cccc2)cc1,.,-3.6,-46.7*,21.8,.,.
O=C(CCNC(=O)c1ccco1)Nc1cccc(Br)c1,4.5%,-2.5,-30.3*,2.5,-1.3%,2.2%
CCCCCc1c2c(cc(O)c1C(=O)O)OC(=O)c1cc(C(=O)CCCC)c(OC)cc1O2,.,.,.,.,4.5%,0.1%
O=C(O)/C=C\C(=O)Nc1ccc(Oc2ccccc2)cc1,-3.5%,-6.2,-62.6*,-0.1,2.9%,-1.5%
Cc1ccc(C(=O)NCCn2c(C)cc3ccccc32)cc1C,.,-5.6,-13.3,0.9,.,.
Cc1ccc(-n2c(=O)c3ccc(C(=O)NCc4ccccc4Cl)cc3n(CC(=O)Nc3ccc(C)cc3C)c2=O)cc1,.,2.4,-17.4,2.2,.,.
Cc1cc(Cl)c(OCCOCCN2CCC(C)CC2)c(Br)c1,1.8%,-13.6,6.7,33.6*,-1.5%,2.9%
COc1ccc(NC2CCCN(C(=O)CCN3Cc4ccccc4C3=O)C2)cc1 (stereo not drawn),5.4%,-3.0,-93.6*,2.4,4.7%,-0.9%
O=C1CCCC(=O)N1c1ccc(N2CCN(c3ccc([N+](=O)[O-])cc3)CC2)c([N+](=O)[O-])c1,1.6%,-0.7,-16.4,1.4,1.5%,2.6%
CN(Cc1nc2ccccc2c(=O)[nH]1)C(=O)c1ccccc1OCc1ccc(Cl)cc1,.,-0.8,-31.9*,1.0,7.2%,1.7%
CCN(CC)CCNC(=O)c1ccc(NC(=O)c2cc(S(=O)(=O)N3CCCCC3)ccc2C)cc1,.,0.0,-37.1*,0.2,-7.8%,-0.4%
CCc1ccc(C(C)NC(=O)c2ccc3c(c2)OCO3)cc1 (stereo not drawn),3.2%,0.1,-41.7*,6.4,18.3%,1.9%
O=c1c2sc3ccccc3c2n(Cc2cccc(F)c2)c(=O)n1CCc1ccccc1,.,0.6,-8.6,3.1,.,.
Cn1ncc2c(NCc3cccc(Cl)c3)ncnc21,.,-2.5,-38.4*,1.7,.,.
Cc1nc(N2CCOCC2)c2c(C(=O)N3CCN(c4cc(Cl)ccc4C)CC3)c(C)oc2n1,.,-9.2,-5.6,3.0,.,.
O=C(NCCCN1CCOCC1)c1ccc2c(c1)N(Cc1ccccc1)C(=O)c1ccccc1S2,-3.5%,0.1,9.1,4.2,2.3%,2.9%
CCc1ccc(CN(Cc2cn[nH]c2-c2ccc(OC)cc2)C(=O)Nc2ccc(Br)cc2)cc1,.,-2.0,3.7,7.2,.,.
Fc1ccc(-c2ccc(Nc3cccc(F)c3)nn2)cc1,0.1%,-10.3,-34.4*,1.9,-1.3%,0.4%
c1ccc(CNc2ncnc3c2cnn3Cc2ccccc2)cc1,-2.5%,-9.0,-15.3,51.8*,-16.7%,0.0%
Cc1cccc(N(C)c2nc3ccc(C(=O)c4ccccc4)cc3n3c(C)nnc23)c1,.,0.5,5.2,2.8,.,.
